# Hits are enriched below; roughly 6% of the tested compounds scored in any of these assays.
# D1 antag: Antagonist of Human D 1 Dopamine Receptor: qHTS. D(1A) dopamine receptor (Homo sapiens), P21728. HEK293 TREx D1 cells, calcium flux, dopamine EC80; stronger effect = lower value. activity change, negative = inhibition, % at 10 µM. actives 3.2% (n = 360,000). AID 504652, 2011; in the data active = activity change below about -30%; note: % is set by controls: 0 for no effect and ±100 for the full control effect
#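 Allosteric or orthosteric antagonism assessed as attenuation of the calcium response to EC80 dopamine, added 180 s after compound, in induced HEK293 Trex D1 cells loaded with no-wash calcium dye.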
# D3 antag: qHTS of D3 Dopamine Receptor Antagonist: qHTS. AID 652054, 2013. max response, negative = inhibition, %. actives 2.5% (n = 360,000). D3R cells, DiscoveRx beta-arrestin luminescence, antagonist mode; stronger effect = lower value. D(3) dopamine receptor (Homo sapiens), P35462; in the data active = max response below about -50%; inconclusive = no clear call, values can overlap the other calls; note: % is set by controls: 0 for no effect and ±100 for the full control effect
# Target sequence (P35462 whole entry, looked up): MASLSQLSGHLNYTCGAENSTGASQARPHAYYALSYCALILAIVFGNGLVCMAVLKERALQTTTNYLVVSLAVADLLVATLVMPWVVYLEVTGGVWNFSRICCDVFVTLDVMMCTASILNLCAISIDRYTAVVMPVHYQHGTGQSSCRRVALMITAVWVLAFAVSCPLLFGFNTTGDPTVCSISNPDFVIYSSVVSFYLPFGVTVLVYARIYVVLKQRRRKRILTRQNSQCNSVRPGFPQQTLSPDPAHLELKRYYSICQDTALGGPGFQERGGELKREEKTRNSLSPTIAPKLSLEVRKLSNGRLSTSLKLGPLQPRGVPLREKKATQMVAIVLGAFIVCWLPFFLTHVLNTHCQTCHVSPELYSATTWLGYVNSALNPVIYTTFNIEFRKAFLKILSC
#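 Cells plated overnight at 1500 cells/well, then exposed to library compounds with dopamine controls for 90 minutes at 37 degrees C. DiscoveRx reagent added for 30–60 minutes at room temperature; luminescence read, quantitative HTS format.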
# D1 agonist: Allosteric Agonists of the Human D1 Dopamine Receptor: qHTS | AID 504660, 2011 | HEK293 T-REx D1 cells, calcium flux, agonist mode | actives 1% (n = 360,000) | activation, % at 2 µM | D(1A) dopamine receptor (Homo sapiens), P21728; in the data active = activation above about 30%; note: 0% is about no effect
#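 Inducible HEK293 T-REx D1 cells, force-coupled to calcium signalling, were plated at 4000 cells/well with tetracycline and held overnight at 30 C. After no-wash calcium dye loading, compound-evoked calcium rise over 180 s flagged agonists.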
# D1 PAM: Potentiators of Human D1 Dopamine Receptor: qHTS. HEK293 TREx D1 cells, calcium flux, dopamine EC20 potentiation. D(1A) dopamine receptor (Homo sapiens), P21728. potentiation, % at 10 µM. AID 504651, 2011. actives 0.036% (n = 360,000); in the data active = potentiation above about 30%; note: 0% is about no effect
# D3 ag: qHTS of D3 Dopamine Receptor Agonist: qHTS | D(3) dopamine receptor (Homo sapiens), P35462 | D3R DiscoveRx beta-arrestin cells, luminescence, 90 min | max activation, % | actives 0.58% (n = 410,000) | AID 652048, 2013; in the data active = max activation above about 30%; note: 0% is about no effect
#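 Agonist-mode cell screen: cells plated at 1500/well and incubated overnight at 37 °C, then exposed to library compounds for 90 min at 37 °C. Detection reagent was added for 30–60 min at room temperature, and luminescence was read.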
# BCR signal inh: qHTS Assay to Find Inhibitors of Chronic Active B-Cell Receptor Signaling; ABC-DLBCL IkBa-CBG/CBR reporter, luminescence ratio, 4 h; Potency, µM (titrated, usually from 46.1 µM), for the others: top-dose activity change, negative = inhibition, hits mostly inhibitors; actives 0.05% (n = 340,000); AID 493014, 2011; active = well fitted inhibition curve with a large enough effect in the signal ratio, with a control signal flat, not every such curve was filed as active; inconclusive = small, poorly fitted or top-dose-only effect, or effect the other way, or a change in a side signal; the % refers to the signal ratio;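 note: potency is the fitted concentration of half-maximal effect; plate controls were basal doxycycline-induced cells for no effect and cells given 10 µM MG132 for full effect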
#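 Cell line TMD8 (human ABC DLBCL), stably expressing tet-inducible CBG68-IkBa fusion and CBR; IMDM/0.5% FBS; cpd up to 46 uM; dox induction, 4 h, 37C/5% CO2; dual luminescence; green/red ratio; MG132 control.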
# * = called active by the depositor; ? = inconclusive; nt = not tested or not shown; ! = not active in a repeat.
SMILES,D1 antag,D3 antag,D1 agonist,D1 PAM,D3 ag,BCR signal inh
O=C(NCCN1CCC(n2c(=O)[nH]c3ccccc32)CC1)c1ccc(C(F)(F)F)cc1C(F)(F)F,nt,-92*,nt,nt,-15,nt
CCC(=O)N1CCc2cc(Br)cc(S(=O)(=O)CCC(=O)Nc3ccc(CC)cc3)c21,-7,nt,2,2,7,nt
Cc1cc(N2CCOCC2)n2ncc(-c3ccc(Cl)cc3)c2n1,-33*,0,2,-5,6,?
CCCCNC(=O)C1CCCN(Cc2nc(-c3ccc(Cl)cc3)oc2C)C1 (centres undefined),-30*,nt,7,-4,-26,nt
Cc1cccc(NC(=O)c2oc3ccc(S(=O)(=O)N4CCOCC4)cc3c2C)c1C,-7,51,7,3,41*,0%
CC(NC(=O)Nc1cccc([N+](=O)[O-])c1)(C(F)(F)F)C(F)(F)F,-36*,8,26,2,3,-1%
CCn1cc(C(=O)N2CCN(c3cccc(Cl)c3)CC2)c2cc(OC)c(OC)cc2c1=O,-53*!,13,4,0,-4,?
Cc1ccc(-c2csc(NC(=O)c3cccc(S(=O)(=O)N4CCN(C)CC4)c3)n2)cc1,-13,-25,7,-11,-2,3%
COc1ccc(Cn2cc(C(=O)c3ccc(Cl)cc3)c(=O)c3cc4c(cc32)OCO4)cc1,-7,nt,6,-3,8,nt
COc1ccc(OCC(O)CN2CCN(c3ccccc3)CC2)cc1 (centres undefined),-13,?,7,-5,27,?
CC(C)(C)c1ccc(/C=N/Nc2nncn2N)cc1,-20,?,2,-4,-5,?
O=C1C2CCCN2C(=O)N1CCCN1CCN(c2cccc(Br)c2)CC1 (centres undefined),-27,-78*,10,-16,-19,0%
O=C(NCc1ccc(F)cc1)C(=O)Nc1ccc2nc3n(c(=O)c2c1)CCCCC3,-13,nt,1,-2,6,nt
CC1COCC(C)N1C1=C(Cl)C(=O)c2ccccc2C1=O (centres undefined),nt,-58*,nt,nt,-9,nt
CC(C)(C)c1cc(=O)[nH]c(SCc2ccccc2Cl)n1,10,13,6,5,14,?
O=C(Nc1nc(-c2cccs2)cs1)C1=COCCO1,-82*,?,0,-5,-4,?
COc1ccc(CNC(=O)Cn2c(=O)nc(-c3ccccc3)c3cc(Cl)ccc32)cc1OC,-5,nt,0,0,8,nt
O=C(NC1CCCc2c1cnn2-c1ccc(F)cc1F)c1csnn1 (centres undefined),-31*,-2,2,-2,-6,1%
CCOC(=O)N1CCN(C(=O)c2ccc3c(c2)N(Cc2ccccc2)CCS3)CC1,-34*,4,4,-4,1,5%
O=C(Cn1c(=O)n(-c2ccc(Cl)cc2)c(=O)c2c3c(sc21)CCC3)c1ccc(F)cc1,0,nt,1,1,1,nt
CNC(=O)COc1ccc(NC(=O)CCn2nc(-c3ccc(C)cc3)c3ccccc3c2=O)cc1,-15,nt,1,-2,6,nt
Cc1cc(C)cc(NC(=O)C(=O)NCCCN2CCOCC2)c1,-79*!,18,-1,2,-2,-6%
CC(=O)OCn1ncc(N2CCOCC2)c(Br)c1=O,7,5,2,-3,1,0%
COc1ccc(-n2c3c(cc(-c4nc(-c5ccc(C)cc5)cs4)c2=O)C(=O)CC(C)(C)C3)cc1,7,nt,1,1,-13,nt
COc1ccc(CCN2C(=O)c3oc4ccc(F)cc4c(=O)c3C2c2ccc(C(C)(C)C)cc2)cc1 (centres undefined),8,nt,0,-5,6,nt
SMILES,D1 antag,D3 antag,D1 agonist,D1 PAM,D3 ag,BCR signal inh
Cc1ccccc1NC(=O)Cn1c(=O)n(CCCCCC(=O)NCc2ccc3c(c2)OCO3)c(=O)c2sccc21,-3,nt,2,0,-8,nt
COc1ccc(OC)c(/C=C2\N=C(c3ccccc3)OC2=O)c1,-5,-10,74*,-6,-2,-1%
CC(C)(C)c1ccc(S(=O)(=O)c2cnc(SCC(=O)Nc3ccc(F)c(Cl)c3)[nH]c2=O)cc1,-4,nt,24,-2,2,nt
CCOC(=O)c1c(NC(=S)Nc2ccc(OC)cc2)sc2c1CCCCC2,7,-11,3,1,-5,4%
Cc1ccc(S(=O)(=O)N2CCOCC2)cc1NC(=O)c1cc([N+](=O)[O-])ccc1N1CCOCC1,-69*,-14,-2,0,4,-1%
FC(F)(F)c1cccc(N2CCN(CC3CC4C=CC3C4)CC2)c1 (centres undefined),9,-72*,5,-1,-23,11%

# Screens deposited in PubChem by National Center for Advancing Translational Sciences (NCATS).
